Data: the supplement of paper PMC6897291
Where a name gives a salt, the structure may show the parent alone.

Test system: RIVA
Assay: growth inhibition by drug plus 177Lu-lilotomab satetraxetan (1 - RLU/untreated control) (fraction); higher = stronger inhibition
Settings: 177Lu-lilotomab satetraxetan 0.5 ug/ml
Protocol: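 RIVA (RI-1) ABC-DLBCL cells were pretreated or not for 18 h with 0.5 ug/ml 177Lu-lilotomab satetraxetan (600 MBq/mg), washed and seeded (3000 cells/well) on 384-well plates pre-printed with the Selleck Cambridge Cancer Compound library. Viability was read by RealTime-Glo luminescence on days 3-6 after seeding. Effect = 1 - RLU/mean RLU of the 48 untreated no-drug control wells per plate; Bliss score = (M-E)/(1-Fa).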

Compound | growth inhibition by drug plus 177Lu-lilotomab satetraxetan (10 nM, time (day): 3) | growth inhibition by drug plus 177Lu-lilotomab satetraxetan (10 nM, time (day): 4) | growth inhibition by drug plus 177Lu-lilotomab satetraxetan (10 nM, time (day): 5) | growth inhibition by drug plus 177Lu-lilotomab satetraxetan (10 nM, time (day): 6) | growth inhibition by drug plus 177Lu-lilotomab satetraxetan (100 nM, time (day): 3) | growth inhibition by drug plus 177Lu-lilotomab satetraxetan (100 nM, time (day): 4) | growth inhibition by drug plus 177Lu-lilotomab satetraxetan (100 nM, time (day): 5) | growth inhibition by drug plus 177Lu-lilotomab satetraxetan (100 nM, time (day): 6)
CNNCc1ccc(C(=O)NC(C)C)cc1 [Procarbazine hydrochloride (Matulane)] | 0.542 | 0.584 | 0.596 | 0.607 | 0.494 | 0.553 | 0.563 | 0.554
C[C@]12CC[C@H](O)CC1=CC[C@@H]1[C@@H]2CC[C@]2(C)C(c3cccnc3)=CC[C@@H]12 [Abiraterone (CB-7598)] | 0.487 | 0.574 | 0.591 | 0.595 | 0.305 | 0.41 | 0.407 | 0.425
COc1cc2c(N3CCN(C(=O)Nc4ccc(OC(C)C)cc4)CC3)ncnc2cc1OCCCN1CCCCC1 [Tandutinib (MLN518)] | 0.419 | 0.516 | 0.54 | 0.542 | 0.365 | 0.403 | 0.407 | 0.387
CN(C)Cc1ccc(-c2nc3cccc4c3n2CCNC4=O)cc1 | 0.564 | 0.632 | 0.638 | 0.652 | 0.585 | 0.642 | 0.654 | 0.657
CNC(=O)[C@@H](NC(=O)[C@H](CC(C)C)[C@H](O)C(=O)NO)C(C)(C)C [Marimastat] | 0.34 | 0.438 | 0.469 | 0.492 | 0.34 | 0.431 | 0.449 | 0.457
